Growth data for 12 molecules are collected here from PubChem BioAssay (NCI).

Molecules are shown by their SMILES. Compounds without any hit were thinned out: in the full panel of roughly 83,000, 20% have a hit.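 Single-concentration screen, 48 h exposure, 96-well plates. Endpoint: percent growth. Below 10 = active.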 Unmarked numbers belong to inactive results. Activity calls are given as the source filed them.

What all share (experiment): NCI-60 one-dose screen, 48 h (100 = growth as untreated, 0 = no growth, -100 = all killed)
One assay relates to DU-145 prostate. As to conditions: 10 µM unless noted.
Another assay concerns K-562 leukemia. As to conditions: 10 µM unless noted.
Another assay deals with MALME-3M melanoma. To be noted: 10 µM unless noted.
For the next assay, the system named is MDA-MB-231 breast. As to conditions: 10 µM unless noted.
A further assay has as its system RXF 393 renal. As to conditions: 10 µM unless noted.
The subject of another assay is SF-268 CNS. As to conditions: 10 µM unless noted.
A further assay concerns SF-295 CNS. To be noted: 10 µM unless noted.
The test system of a further assay is SF-539 CNS. As to conditions: 10 µM unless noted.
Another assay concerns UACC-257 melanoma. As to conditions: 10 µM.
A further assay concerns M14 melanoma. As to conditions: 10 µM unless noted.

As to `CCCC(C(=O)OCC)C(C)OC(=O)OCC` (stereo not given), the growth with DU-145 prostate is 106%; in the assay on K-562 leukemia, 81.6%; in the assay on MALME-3M melanoma, 85.9%; with MDA-MB-231 breast, 105%; in the assay on RXF 393 renal, 96.3%; with SF-268 CNS it was 96.9%. Further, the growth with SF-295 CNS is 84.7%; in the assay with SF-539 CNS, 107%; in the assay on UACC-257 melanoma it was 97.5%; with M14 melanoma, 97.6%.
In the case of `NS(=O)(=O)c1ccc(NCC(=O)Nc2ccc(-c3nc4ccccc4s3)cc2)cc1`, the growth was 47% in the assay on DU-145 prostate; 8.38% (active) in the assay with K-562 leukemia; 53.6% with MALME-3M melanoma; 45% in the assay on MDA-MB-231 breast; 99.9% in the assay with RXF 393 renal; 25.1% with SF-268 CNS. The growth was 98.8% in the assay with SF-295 CNS, 91.4% in the assay on SF-539 CNS, 97.2% with UACC-257 melanoma and 45.6% in the assay on M14 melanoma.
On to `CCC1CCc2nc3sc(C(=O)Nc4ccccc4F)c(N)c3cc2C1` (stereo not given), for which the growth in the assay on DU-145 prostate was 55.8%; in the assay on K-562 leukemia, 37.8%; in the assay with MALME-3M melanoma, 48.7%; with MDA-MB-231 breast, 69.9%; in the assay with RXF 393 renal, 79.6%; in the assay on SF-268 CNS it was 61.5%. Also, the growth in the assay with SF-295 CNS is 46.6%; with SF-539 CNS it was 75%; in the assay on UACC-257 melanoma, 57.5%; with M14 melanoma it was 44.4%.
`COc1ccc(-c2nc(-c3nc4ccc(F)cc4[nH]3)cc3c2[nH]c2ccccc23)cc1`: the growth in the assay with DU-145 prostate is 25.6%; in the assay on K-562 leukemia it was 20.3%; with MALME-3M melanoma it was 39.1%; with MDA-MB-231 breast, 43.6%; with RXF 393 renal, 56.5%; with SF-268 CNS it was 41.3%. Further, the growth in the assay with SF-295 CNS was 55.5%; with SF-539 CNS it was 69.1%; with UACC-257 melanoma, 9.58% (active); in the assay on M14 melanoma, 36%.
On to `COc1ccc(-c2nc3sccn3c2-c2ccnc(NCCCNS(=O)(=O)c3ccc4ccccc4c3)n2)cc1`, for which the growth was 62.1% in the assay with DU-145 prostate; 34.6% with K-562 leukemia; 80.8% in the assay on MALME-3M melanoma; 53.7% in the assay on MDA-MB-231 breast; 76.9% with RXF 393 renal; 63.5% with SF-268 CNS. The growth in the assay with SF-295 CNS is 61%; in the assay with SF-539 CNS, 71.7%; in the assay with UACC-257 melanoma it was 82.8%; in the assay with M14 melanoma, 56.5%.
On to `COc1cccc(-c2nc3sccn3c2-c2ccnc(NCCCNS(=O)(=O)c3ccc(F)cc3)n2)c1`, for which the growth was 27.7% in the assay with DU-145 prostate; 16.6% with K-562 leukemia; 32.4% in the assay with MALME-3M melanoma; 53.2% in the assay with MDA-MB-231 breast; 55% in the assay with RXF 393 renal; 37% with SF-268 CNS. Also, the growth was 24.7% in the assay with SF-295 CNS, 66.7% in the assay with SF-539 CNS, 55.2% in the assay on UACC-257 melanoma and 18.1% in the assay with M14 melanoma.
As to `COc1ccc2c(c1)C(=O)/C(=C/c1ccc(O)cc1)O2`, the growth is 109% with DU-145 prostate; 59.7% in the assay on K-562 leukemia; 71.2% in the assay on MALME-3M melanoma; 78.5% in the assay with MDA-MB-231 breast; -59.9% (active) in the assay on RXF 393 renal; 97.9% with SF-268 CNS. Moreover, the growth with SF-295 CNS was 98.1%; with SF-539 CNS, 80.2%; in the assay on UACC-257 melanoma, 86.7%; in the assay with M14 melanoma it was 93.4%.
With `Nc1c(C(=O)Nc2cccc(C(F)(F)F)c2)sc2nc3c(cc12)CCCCC3`, the growth in the assay with DU-145 prostate is 44.1%; with K-562 leukemia it was 36.9%; with MALME-3M melanoma, -20.4% (active); with MDA-MB-231 breast, -29.5% (active); with RXF 393 renal, -20.7% (active); in the assay on SF-268 CNS, 25.8%. In addition, the growth in the assay on SF-295 CNS was 11.7%; in the assay with SF-539 CNS it was -63.3% (active); in the assay with UACC-257 melanoma, 18.6%; with M14 melanoma, 49.6%.
Consider `Cc1ccc2c(c1)C(=O)C(c1c(-c3[nH]c(=O)c4ccc(C)cc4c3O)c(O)c3ccccc3c1O)=NC2=O`, for which the growth in the assay with DU-145 prostate is -58.7% (active); in the assay on K-562 leukemia, 10.7%; in the assay with MALME-3M melanoma, -39.1% (active); in the assay with MDA-MB-231 breast, -6.31% (active); with RXF 393 renal, -10.8% (active); in the assay on SF-268 CNS, 9.4% (active). Also, the growth is 49.9% in the assay with SF-295 CNS, 61.1% in the assay with SF-539 CNS, 63.1% in the assay on UACC-257 melanoma and 35.7% with M14 melanoma.
With `O=C(Nc1ccc(Br)c(Cl)c1)c1cc(F)ccc1O`, the growth was 23.5% with DU-145 prostate; 9.59% (active) with K-562 leukemia; -22.8% (active) in the assay on MALME-3M melanoma; -20% (active) with MDA-MB-231 breast; -5.62% (active) with RXF 393 renal; 19.1% in the assay with SF-268 CNS. The growth with SF-295 CNS is -53.1% (active); with SF-539 CNS it was 5.17% (active); in the assay with UACC-257 melanoma it was -23.5% (active); in the assay with M14 melanoma it was -14.3% (active).
Regarding `COc1ccc(/C=C/C(=O)c2ccc(NC(=O)CN3CCN(c4cc5c(cc4F)c(=O)c(C(=O)O)cn5C4CC4)CC3)cc2)cc1`, the growth was 126% in the assay on DU-145 prostate; 104% in the assay with K-562 leukemia; 94.5% in the assay on MALME-3M melanoma; 96.2% in the assay with MDA-MB-231 breast; 98.4% in the assay with RXF 393 renal; 113% in the assay with SF-268 CNS. In addition, the growth with SF-295 CNS was 95.3%; with SF-539 CNS, 108%; in the assay with UACC-257 melanoma it was 96.5%; in the assay with M14 melanoma, 96.9%.
With `COc1cccc(/C=C/C(=O)c2sc(Nc3ccc(O)cc3)nc2C)c1`, the growth was 94.9% with DU-145 prostate; 79.1% with K-562 leukemia; 95% in the assay on MALME-3M melanoma; 105% with MDA-MB-231 breast; 84.6% with RXF 393 renal; 61.2% with SF-268 CNS. Besides, the growth in the assay on SF-295 CNS is 104%; in the assay with SF-539 CNS it was 74.5%; in the assay on UACC-257 melanoma, 85%; in the assay on M14 melanoma, 95.4%.
